Bioassay records deposited in PubChem by several laboratories.
HIF act: HIF pathway transcriptional activation | U2OS HRE-luciferase reporter, luminescence; normalized: DMSO 0%, desferrioxamine 100% | activation, % at 7.5 µM (by protocol) | 0.32% of 300,000 active | AID 1910;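 active means mean activation of at least 10% of the iron chelator positive control signal, with at least half of replicates also reaching 10%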
Platelet DG rel: modulates dense granule release in human platelets. inhibition, %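 (compounds screened at 7.5 µM in platelet-rich plasma)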. 0.22% of 300,000 active. human platelet-rich plasma, SFLLRN dense granule ATP release, luminescence;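 active means mean replicate score, as percent of positive control, at or above 50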
NTR1 agonist: activates human neurotensin receptor 1. 0.17% of 330,000 active. NTR1-U2OS beta-arrestin-GFP spot imaging, agonist mode. AID 493036. P30989. activation, % at 20 µM;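 active means activation at or above 40% of the spot to cytoplasm intensity ratio, with at least 20 cells analyzed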
Target sequence (P30989 whole entry, looked up): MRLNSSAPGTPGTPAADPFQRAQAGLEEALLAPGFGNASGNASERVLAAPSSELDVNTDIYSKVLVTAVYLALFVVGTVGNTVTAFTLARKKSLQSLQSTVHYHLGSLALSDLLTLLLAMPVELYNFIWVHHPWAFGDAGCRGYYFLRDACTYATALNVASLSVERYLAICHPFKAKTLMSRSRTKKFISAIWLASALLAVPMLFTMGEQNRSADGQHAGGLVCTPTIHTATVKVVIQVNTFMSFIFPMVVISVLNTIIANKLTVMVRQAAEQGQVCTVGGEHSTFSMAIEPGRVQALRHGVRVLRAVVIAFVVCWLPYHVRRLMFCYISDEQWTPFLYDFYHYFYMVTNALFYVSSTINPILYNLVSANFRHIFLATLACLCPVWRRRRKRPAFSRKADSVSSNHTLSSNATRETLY
Of the large screens only hits and unclear results are named; the others gave an inactive call. In the library only some 0.63% were active in any assay of this set; here they are far more common.

Cc1nnc(NC(=O)CSc2cn(CCNC(=O)c3ccccc3)c3ccccc23)s1	Platelet DG rel 58
CC(C)COC(=O)COc1cc(Cl)c(Cl)cc1Cl	none (no result: HIF act, Platelet DG rel)
CCOc1ccccc1NS(=O)(=O)c1cc2c3c(c1)CC(=O)N3CCC2	none
O=C(N/N=C(\Cc1ncc[nH]1)c1ccccc1)c1ccccc1	HIF act 25.2
CC(Sc1nnc(COc2ccccc2)n1Cc1ccccc1)C(=O)O (stereo not given)	none
Cc1ccccc1C1CC(=O)Oc2cc(O)ccc21 (stereo not given)	none (no result: HIF act, Platelet DG rel)
CN(C)c1cc(Nc2ccc(O)cc2)c([N+](=O)[O-])c2nonc12	none
O=C(N/N=C/C(Br)=C\c1ccccc1)c1n[nH]c2c1CCC2	HIF act 12
Nc1nc2nc(-c3cccs3)cc(C(F)(F)F)n2n1	HIF act 24.2
Cc1ccsc1C(=O)N/N=C/c1ccc2c(c1)OCO2	Platelet DG rel 66
Cc1ccc(C2=C(O)c3ccccc3C(=O)C2=O)cc1	none
COCCNC(=O)/C(C#N)=C/c1cccc(/C=C(\C#N)C(=O)NCCOC)c1	none (no result: NTR1 agonist)
COc1ccc(S(=O)(=O)Cc2ccc(C(=O)NCCc3ccc(S(N)(=O)=O)cc3)o2)cc1	none
O=C(CCc1nnc2ccc(NCc3ccco3)nn12)N1CCN(c2ccccc2)CC1	none
COc1cnc(-c2ccccn2)nc1NC(C)C	HIF act 177.7
O=C(NCCc1ccccc1)c1cc2sccc2n1Cc1ccccc1	HIF act 75
Cc1cc(Cl)ccc1OC(C)c1nnc(N)s1 (stereo not given)	none
Nc1nc(SCc2nc3sc4c(c3c(=O)[nH]2)CCCC4)n[nH]1	none
CC(=O)Nc1cccc(C(=O)/C=C/c2ccc(/C=C/C(=O)c3cccc(NC(C)=O)c3)cc2)c1	none
O=C(Nc1ccc(S(=O)(=O)NCc2ccco2)cc1)c1ccc2ccccc2n1	none
CC(=O)N1CCC(=NNc2nc3ccccc3[nH]2)CC1	HIF act 22.1
NC(=O)c1ccccc1N/C=C/C(=O)c1ccc(Cl)cc1Cl	Platelet DG rel 51.5 (no result: NTR1 agonist)
Oc1ccc(-c2cn3ccccc3n2)cc1	none
COc1ccc(-c2nc3ccccc3c(=O)n2O)cc1	none
O=C(O)/C=C/c1cccc(NC(=O)c2ccccc2)c1	Platelet DG rel 64.0
CCOC(=O)C1CCN(C(=O)c2cc3c(=O)n4ccccc4nc3n2C)CC1	none
COC(=O)c1ccccc1NC(=S)NC(=O)c1cccc2ccccc12	none
NS(=O)(=O)c1ccc(NC(=O)/C=C/c2cn(-c3ccccc3)nc2-c2cccc(Cl)c2)cc1	none
CCOC(=O)N1CCC(Nc2c(-c3ccc(C)cc3)c(=O)c2=O)CC1	none
O=C(/C=C/Nc1ccccc1Br)c1ccccn1	Platelet DG rel 53.9
COc1ccccc1-c1cc(C(F)(F)F)nc(S(=O)(=O)CCCC(=O)O)n1	none
CC(C)Oc1ccc(C(=O)Nc2ccc(NC(=O)c3ccco3)c(Cl)c2)cc1	none
CC(=O)c1cccc(NC(=O)CN(C)S(=O)(=O)c2cccc3nsnc23)c1	HIF act 13.8
Cc1c(C(=O)N(C)c2ccc(Cl)cc2)cnn1-c1ccccc1	none
Cc1ccccc1N=CC1=C(O)c2ccccc2C1=O	Platelet DG rel 57.6
CCCC(=O)OCCNc1cc(Sc2nc3ccccc3[nH]2)c2nonc2c1[N+](=O)[O-]	none
CCOC(=O)c1c(S(=O)(=O)N2CCN(C)CC2)c(C)n(C)c1C	none
COCCNC(=O)c1cc(-c2cccs2)on1	HIF act 29.8
O=S(=O)(NCC1CCCO1)c1ccc(-c2ccc(S(=O)(=O)NCC3CCCO3)cc2)cc1 (stereo not given)	none
CCCNC(=O)c1cc2nc(-c3ccccc3)cc(C(F)(F)F)n2n1	HIF act 96
Cc1cccc(S(=O)(=O)N(CC(=O)Nc2ccccc2C)Cc2ccco2)c1	none
CCOc1ccccc1N1CCN(C(=S)NC(=O)C23CC4CC(CC(C4)C2)C3)CC1	HIF act 404
CN(/N=C/C=C/c1ccccc1)c1cc(=O)n(C)c(=O)[nH]1	none
CCOC(=O)c1ccc(-c2cccc(-c3cc(=O)oc4cc(OC)cc(OC)c34)c2)cc1	none (no result: HIF act, Platelet DG rel)
COC(=O)c1sccc1-c1ccc(C(=O)Nc2cccc(Cl)c2)o1	none
O=C(O)c1ccccc1Nc1cc(Cl)c2nonc2c1[N+](=O)[O-]	none
Cc1cc(C)c(S(=O)(=O)ON2C(=O)c3ccccc3C2=O)cc1C	none
O=C(N1CCN(Cc2ccc3c(c2)OCO3)CC1)C(Cl)(Cl)Cl	none
COc1ccc(N/C=C\C(=O)c2ccc3ccccc3c2)cc1	none
Cc1ccc(Nc2nc(N)c3ccccc3n2)cc1Cl	Platelet DG rel 52.1
Cc1cc2ncc(Cl)nc2cc1C	none
CSc1nc2nc3c(cc2c(=O)n1-c1cccc(C)c1)COC(C)(C)C3	none
COc1ccc(C(=O)O/N=C(/C)c2cccs2)cc1	Platelet DG rel 58.6
[O-]/C(=C(\C(=S)Nc1cccc2ccccc12)[n+]1ccccc1)c1cccs1	HIF act 54.6
Cn1c(=O)c2c(nc(NCc3ccco3)n2C)n(C)c1=O	none
